According to PubChem BioAssay AID623908 (Johns Hopkins Ion Channel Center, 2012):
The whole screen tested about 2,500 compounds, of which about 1,500 (60%) were called active.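 How the source made its calls: active means duplicate-averaged ratio beyond 3 SD from buffer wells, up or down, though filed actives are nearly all decreases; inactive means the rest.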 The set was probably picked from earlier hits. These entries were drawn from the full list.

Assay: membrane potential response in parental HEK293 cells, counter-screen for CHT activator project, cell-based, membrane potential dye (AID 623908)
Conditions: parental HEK293, membrane potential dye fluorescence (FDSS); at 10 µM; measured after EC20 choline addition

SMILES	ratio readout change
COc1cc2nc(N3CCN(C(=O)[C@@H]4CCCO4)CC3)nc(N)c2cc1OC	-39.5 (active)
CN1CCN(c2nc(Nc3ccc(O)cc3)nc3ccccc23)CC1	-71.3 (active)
N=c1c2c3c(sc2ncn1CCCN1CCOCC1)CCCCC3	-59.9 (active)
N#C/C(=C\c1ccc(-c2cccc([N+](=O)[O-])c2)o1)C(=O)NCCN1CCOCC1	-21.1 (active)
O=C(NCCC1=CCCCC1)C1CCN(Cc2cnn(-c3ccccc3)c2-n2cccc2)CC1	inactive
Cc1nc2ccccc2c2oc(C(=O)NCCCN3CCC(C)CC3)cc12	-28.4 (active)
Cn1c(=O)[nH]c(=O)c2c1nc(N1CCN(CCO)CC1)n2CCSc1nc2ccccc2s1	-48.2 (active)
CCCCCCCCCCOC(=O)Cn1c(COc2cccc(OC)c2)[n+](C)c2ccccc21	-43.3 (active)
CC(C)CC(COCc1ccc(Cl)cc1)N1CCN(C(=O)c2ccc(C(F)(F)F)cc2)CCC1=O (stereo not drawn)	inactive
COc1ccc([N+](=O)[O-])cc1N(CC(O)CN(CC(C)C)CC(C)C)S(=O)(=O)c1ccc(C)cc1 (stereo not drawn)	inactive
O=Cc1ccc(OCc2cn3ccccc3n2)cc1	-38.8 (active)
CCCCN(CCCC)CC(O)Cn1c2ccccc2c(=O)c2ccccc21 (stereo not drawn)	-21.9 (active)
CN1CCc2c(sc3c2c(NCc2ccco2)nc2nnnn23)C1	-34.6 (active)
O=C(c1ccc(F)c(S(=O)(=O)N2CCOCC2)c1)N(CCc1ccccc1)Cc1ccccc1	inactive
Clc1ccc(COn2c(-c3ccc(Cl)cc3Cl)nc3ncccc32)cc1	inactive
Nc1ccccc1SCc1cc([N+](=O)[O-])cc2c1OCOC2	inactive
CCN1CCN(c2ccc([N+](=O)[O-])cc2C(=O)c2ccc(Cl)cc2)CC1	inactive
CC(Sc1nc2ccccc2c(=O)n1Cc1ccco1)C(=O)c1ccccc1 (stereo not drawn)	inactive
Cc1ccc(-n2c(C)cc(/C=N\NC(=O)CC(=O)NC(C)C)c2C)cc1	inactive
Cc1nc(N=C(N)N)nc2c(C)cccc12	-65.7 (active)
Nc1scc[n+]1Cc1cccc2cccnc12	-43.3 (active)
COc1cc2c(cc1OC)C(c1cccc([N+](=O)[O-])c1)=NCC2	-64.5 (active)
CCn1c(/C=C/Nc2ccccc2)[n+](CC)c2ccc(C(=O)OCC(F)(F)F)cc21	-82.7 (active)
COc1ccc(Cn2c(-c3ccc(Cl)cc3)c[n+]3ccccc23)cc1	-66.1 (active)

SMILES	ratio readout change
CN(C)c1cc(N)c2ccccc2n1 (tested in a mixture with another compound)	-62.3 (active)
CN(C)c1cc[n+](Cc2ccccc2)cc1	-40.2 (active)
Cc1nnc(-c2ccc(Oc3ccc(C)c(C)c3)c([N+](=O)[O-])c2)o1	inactive
Cc1nc2ccccc2c(=O)n1CCCn1ccnc1	inactive
Cc1ccccc1C(=O)NCC(c1ccco1)N1CCc2ccccc21 (stereo not drawn)	inactive
Cn1c(=O)n(C)c2cc(C(=O)Nc3ccc4c(c3)OCO4)ccc21	-33.9 (active)
COc1ccc2nc(/N=C(\N)NC(=O)Nc3ccccc3)nc(C)c2c1	-41.4 (active)
CN1CCN(c2cc3c(cc2F)c(=O)c(C(=O)O)cn3CCF)CC1	-29.7 (active)
Clc1ccc(C[n+]2cc(-c3ccc(Cl)cc3)n3c2CCC3)cc1	-46 (active)
Cn1c(=NC(=O)c2cnccn2)sc2ccccc21	-49.1 (active)
CN(C)/C=C/C(=O)c1cnc2sccn2c1=O	-39.9 (active)
O=C(CCC1CCN(C(=O)c2cccc(Cl)c2F)CC1)Nc1ccccc1	inactive
O=C(C1=C(O)C(=O)N(Cc2ccccc2)C1c1ccco1)c1ccco1 (stereo not drawn)	inactive
O=C1c2ccccc2C(=O)c2c1cccc2N1CCN(CCO)CC1	-73.9 (active)
O=C(Nc1ccccc1N1CCN(c2ccccc2)CC1)c1cccc(F)c1	inactive
CCCCCCCCCCOC(=O)Cn1c(COc2ccc(C)cc2)[n+](C)c2ccccc21	-48.3 (active)
CC(C)(C)Nc1nc(-c2ccccn2)nc2ccccc12	-76.9 (active)
COC(=O)c1ccc(C(NC(=O)OCc2ccccc2)/C(C)=C/[C@@H](C)C(=O)NCc2ccc(OC)c(OC)c2)cc1 (stereo partly drawn)	inactive
N=c1c2c3c(sc2ncn1N)CCCCC3	-39.8 (active)
CCCCn1c(N)c(N(CCC(C)C)C(=O)c2ccc(COc3ccccc3)o2)c(=O)[nH]c1=O	inactive
CCOc1ccc(C2c3[nH]c4ccccc4c3CCN2Cc2cccn2-c2ncccn2)cc1 (stereo not drawn)	inactive
Cc1ccc(C(=O)c2ccc(N3CCN(C)CC3)c([N+](=O)[O-])c2)cc1	inactive
CCN1CCCC1CNC(=O)c1cc2c(=O)n(C)c3ccccc3c2n1C (stereo not drawn)	-28 (active)
Cc1c(CCOC(=O)CC23CC4CC(CC(C)(C4)C2)C3)sc[n+]1Cc1ccc([N+](=O)[O-])cc1	-47 (active)

SMILES	ratio readout change
CCN1/C(=C/c2ccc3ccc(C)cc3[n+]2CC)Sc2ccccc21	inactive
COc1ccc(Nc2cc(C)nc(-n3nc(C)cc3C)n2)cc1	inactive
Cc1ccc(C(=O)C[n+]2cc(-c3ccccc3)n3c2CCCCC3)cc1	inactive
CC1=CC(C)(C)N(C(=O)CSc2nnc(-c3ccccc3)o2)c2ccc(C)cc21	inactive
N#Cc1ccc(/C=C2\CCn3c2nc2cc(C(=O)O)ccc2c3=O)cc1	-55.3 (active)
COc1ccccc1NC(=O)CSc1nnc(-c2ccoc2C)n1CCc1ccccc1	inactive
Cc1nc2c(-c3ccccc3)c(C)[nH]n2c(=O)c1Cl	inactive
CCOC(=O)c1cn(CC)c2cc(F)c(F)cc2c1=O	-63.5 (active)
Cc1cccn2c(=O)c3cc(C#N)c(=O)n(CCCN4CCOCC4)c3nc12	-48.2 (active)
COc1ccc(CC2c3cc(OC)c(OC)cc3CC[N+]2(C)CCC(=O)OCCCCCOC(=O)CC[N+]2(C)CCc3cc(OC)c(OC)cc3C2Cc2ccc(OC)c(OC)c2)cc1OC (stereo not drawn)	-31.4 (active)
Cc1cc(=O)oc2c(C)c(OC(C)C(=O)NC3CCN(Cc4ccccc4)CC3)ccc12 (stereo not drawn)	-52.2 (active)
Cc1nnc(C)c2c(C)n(N)c(C)c12	-51.8 (active)
Cc1c(C)c2c(OCC(=O)N[C@@H](C(=O)O)c3ccccc3)cc3c(c2oc1=O)CCC(C)(C)O3	inactive
COC(=O)c1sc(C(F)(F)F)c(-c2ccccc2)c1S(=O)(=O)N(C)C	inactive
CCN(CC)CCCNC(=O)c1cn(C)c2ccc(S(=O)(=O)N(C)C3CCCCC3)cc2c1=O	-36.4 (active)
CCN1C(=NCCc2cccnc2)N[C@@H](c2ccccc2)[C@H](C(=O)OC)[C@H]1C	inactive
COc1cccc(C(=O)NC(=O)Nc2nc(C)cc(C(F)(F)F)n2)c1	-43.4 (active)
O=C(COC(=O)C1CCN(S(=O)(=O)c2ccc3c(c2)OCCO3)CC1)Nc1ccccc1OC(F)F	inactive
CC(=O)N1CC[n+]2c(-c3ccc([N+](=O)[O-])cc3)csc21	-25.4 (active)
Cc1ccc(-n2c(SCC(=O)N3c4ccccc4Sc4ccccc43)nnc2-c2ccncc2)cc1	inactive
Cc1cc(NC(=O)c2cnn3cccnc23)n(-c2ccccc2)n1	-40.8 (active)
COc1cc2c(cc1OC)C(Nc1ccc(S(N)(=O)=O)cc1)=NC(C)(C)C2	-78.3 (active)
COc1nc(N=C(N)N)nc2c(C)cccc12	-78.8 (active)
Cc1cc(=O)oc2cc(OCCC[n+]3ccccc3)ccc12	-59.3 (active)

SMILES	ratio readout change
COc1ccccc1NC(=O)C1=C(C)Nc2nc3ccccc3n2C1c1cccs1 (stereo not drawn)	inactive
CCn1cc(S(=O)(=O)c2cccc(C)c2)c(=O)c2cc(F)c(N3CCN(C)CC3)cc21	-55.2 (active)
C=CCNc1nnc(C)c2ccccc12	-50.7 (active)
CN(C)c1ccnc(Nc2ccc(F)cc2)c1C#N	-45.1 (active)
C[C@H]1CCC(=O)N([C@H](CSc2ccccc2)Cc2ccccc2)CC1	inactive
COc1ccc2c(c1)cc1n2CCN=C1NN	-53.2 (active)
CCN(CC)CCC(c1cc(OC)c(OC)c(OC)c1)c1c(OC)cc(OC)c2c(-c3ccccc3)cc(=O)oc12 (stereo not drawn)	-25.5 (active)
CC1(C)Cc2c(sc3nc4n(c(=N)c23)CCCCC4)CO1	-42.5 (active)
Cc1ccc2c(c1)N(CC(=O)N(Cc1ccccn1)Cc1ccco1)C(=O)C(C(C)C)O2 (stereo not drawn)	inactive
Cc1cc2c(cc1C)[n+](C)cn2CC(O)COCC1CC=CCC1 (stereo not drawn)	-37.2 (active)
CC(=O)c1ccccc1OCc1ccc(C(=O)c2ccccc2)cc1	inactive
COc1ccc(Nc2nnc(C)c3ccccc23)cc1	-50.6 (active)
O=[N+]([O-])c1ccc(N2CCNCC2)cc1NCc1cccnc1	-59.8 (active)
C[C@]1(C(=O)NCCc2c[nH]c3ccccc23)C=C[C@@H](Cc2ccccc2)N1C(=O)c1ccccc1	inactive
CC(Nc1nc(N2CCN(CCO)CC2)nc2ccccc12)c1ccccc1 (stereo not drawn)	-58.8 (active)
COc1ccc(C(O)(C2CCCCC2)C(CN2CCCC2)c2ccccc2)cc1 (stereo not drawn)	inactive
Cn1c(=O)n(Cc2ccco2)c(=N)c2c3c(sc21)CCCC3	-31.5 (active)
CCOC(=O)c1cccnc1NC(=O)c1ccncc1	-20.3 (active)
O=C(Nc1ccncc1)c1ccc(Cl)c([N+](=O)[O-])c1	-45.8 (active)
O=C(c1ccccc1F)N(Cc1ccccc1)Cc1ccccc1	inactive
COc1ccccc1NC(=O)CN(c1ccccc1OC)S(=O)(=O)c1ccccc1	inactive
